Measured values from PubChem BioAssay (NCI).
This is part of a sample that, as a whole, favours compounds with a hit. Of some 83,000 tested, about 20% had one in any assay.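 Step 1: grow cells in 96-well plates. Step 2: add test compound at a single concentration. Step 3: incubate 48 h. Step 4: record percent growth.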 Values without a mark were called inactive. Calls of active or inactive are those of the source. How the source made its calls: active means growth percent below 10; inactive means the rest.

Assays:
Assay in all cases: NCI-60 one-dose screen, 48 h (100 = growth as untreated, 0 = no growth, -100 = all killed)
Conditions in all cases: 10 µM
SK-MEL-2 melanoma = test system: SK-MEL-2 melanoma
SN12C renal = test system: SN12C renal
UO-31 renal = test system: UO-31 renal
TK-10 renal = test system: TK-10 renal
ACHN renal = test system: ACHN renal
CAKI-1 renal = test system: CAKI-1 renal
A498 renal = test system: A498 renal
CCRF-CEM leukemia = test system: CCRF-CEM leukemia
MOLT-4 leukemia = test system: MOLT-4 leukemia
SR leukemia = test system: SR leukemia
RPMI-8226 leukemia = test system: RPMI-8226 leukemia
OVCAR-8 ovarian = test system: OVCAR-8 ovarian
OVCAR-5 ovarian = test system: OVCAR-5 ovarian
OVCAR-4 ovarian = test system: OVCAR-4 ovarian
SK-OV-3 ovarian = test system: SK-OV-3 ovarian
IGROV1 ovarian = test system: IGROV1 ovarian
OVCAR-3 ovarian = test system: OVCAR-3 ovarian
HS 578T breast = test system: HS 578T breast
NCI/ADR-RES ovarian = test system: NCI/ADR-RES ovarian

| Compound | growth (SK-MEL-2 melanoma) | growth (SN12C renal) | growth (UO-31 renal) | growth (TK-10 renal) | growth (ACHN renal) | growth (CAKI-1 renal) | growth (A498 renal) | growth (CCRF-CEM leukemia) | growth (MOLT-4 leukemia) | growth (SR leukemia) | growth (RPMI-8226 leukemia) | growth (OVCAR-8 ovarian) | growth (OVCAR-5 ovarian) | growth (OVCAR-4 ovarian) | growth (SK-OV-3 ovarian) | growth (IGROV1 ovarian) | growth (OVCAR-3 ovarian) | growth (HS 578T breast) | growth (NCI/ADR-RES ovarian) |
| --- | --- | --- | --- | --- | --- | --- | --- | --- | --- | --- | --- | --- | --- | --- | --- | --- | --- | --- | --- |
| COc1ccc(-c2nc(-c3nc4ccc(OC)cc4[nH]3)c3ccccn23)cc1 | 71.3% | 71.4% | 25.5% | 79.3% | 64.2% | 64% | 55.5% | 33.8% | 45.5% | 32.4% | 3.21% (active) | 30.8% | 89.7% | 50.5% | 92.3% | 57.2% | 81.8% | 80% | 50.9% |
| COc1cc(C2CC(=O)Nc3c2c(C)nn3-c2nc3ccccc3[nH]2)cc(OC)c1O (stereo not given) | -7.45% (active) | 81.2% | 8.39% (active) | 37.2% | 31.1% | 78.9% | 22.5% | 0.819% (active) | -36% (active) | 9.39% (active) | 83.5% | 19.9% | 112% | 63.8% | 2.53% (active) | 28.2% | 20.9% | 8.42% (active) | 80.6% |
| CCC(O)c1ccc(Br)cc1NC(=O)c1cccc(Cl)c1 (stereo not given) | 34% | 18.7% | -11.6% (active) | 41.9% | 15.6% | 7.99% (active) | 25.3% | 6.46% (active) | 10.1% | 8.25% (active) | 18.2% | 13.9% | 50.4% | 24.9% | 34% | 10.4% | 33.8% | 51% | 5.46% (active) |
| CCCCCCCCCCCC(c1ccccc1)N(C)C (stereo not given) | 116% | 90.7% | 68.9% | 134% | 92.5% | 93.2% | 71.2% | 69.1% | 82.1% | 77% | 83.5% | 97.7% | 99.2% | 84.7% | 108% | 96.1% | 106% | 93.3% | 96.1% |
| CCCCCCCCCCCCCC[n+]1ccccc1 | -78% (active) | -41.8% (active) | 5.61% (active) | -70.4% (active) | 4.31% (active) | -43.8% (active) | 7.27% (active) | -42.2% (active) | -51.9% (active) | -22.6% (active) | -57% (active) | -68.7% (active) | 5.24% (active) | -6.58% (active) | -0.0653% (active) | -60.4% (active) | -51.2% (active) | -12.6% (active) | 73.3% |
| FC(F)(F)c1ccc(-c2cnc(Cl)nc2NC2CCCCCC2)cc1 | -4.24% (active) | 18.2% | 23.5% | 32.1% | 5.68% (active) | 67.5% | 89.9% | 26.3% | 85.1% | 39.2% | -4.84% (active) | 15.2% | 28.7% | 10.6% | 56.1% | 27.7% | 3.4% (active) | 41.1% | 74.2% |
| COc1nc2c(c(=O)[nH]1)C(c1ccc(Oc3ccnc4cc(Cl)ccc34)c(OC)c1)C=C(c1cc(OC)c(OC)c(OC)c1)N2 (stereo not given) | 82.6% | 90.7% | 74.5% | 103% | 102% | 94.1% | 81.9% | 87.4% | 78% | 74.1% | 94.5% | 97.4% | 92.6% | 106% | 99.5% | 107% | 108% | 98.3% | 101% |
| Cc1ccc([P+](Cc2ccc([N+](=O)[O-])cc2)(c2ccc(C)cc2)c2ccc(C)cc2)cc1 | -21.6% (active) | 67.6% | 70.5% | 49.1% | 97.5% | 94.7% | 65.6% | 24.5% | 52.4% | 3.65% (active) | -25.3% (active) | 40.3% | 72.9% | 31.1% | 74.7% | 11.9% | 25.7% | 86.9% | 100% |
| COc1cc(C(c2c[nH]c3ccccc23)N2CCCC2)ccc1OCc1ccccc1 (stereo not given) | 81.6% | 74.9% | 24.7% | 76.6% | 73.2% | 53.3% | 71.6% | 16.2% | 26.1% | 34.9% | 32.3% | 80.4% | 97.1% | 91.8% | 89.5% | 48.1% | 75.5% | 57.2% | 76.5% |
| Fc1cc(-c2ncc(-c3cc(F)c(F)c(F)c3)c(NC3CCCCCC3)n2)cc(F)c1F | 111% | 87.9% | 88.8% | 152% | 106% | 87.6% | 96.8% | 96.2% | 102% | 95.9% | 96.3% | 102% | 110% | 89.1% | 115% | 110% | 110% | 102% | 106% |
| N#C/C(=C/c1cc([N+](=O)[O-])ccc1Cl)C(N)=O | 88.2% | 98.8% | 72.7% | 108% | 105% | 86.9% | 111% | 63.1% | 87.1% | 8.43% (active) | 68.7% | 82.5% | 107% | 94.2% | 95.5% | 69.9% | 104% | 113% | 98.2% |
| C=CCNC(=S)NN | 99.1% | 81.7% | 61.7% | 96.2% | 94.1% | 91.6% | 81% | 63.2% | 64.6% | 54.6% | 74.2% | 71.2% | 69.7% | 96.8% | 98.4% | 45.3% | 96.5% | 89.5% | 82.7% |
| COc1cccc(C2(C)Nc3ccccc3-c3nc4ccccc4n32)c1 (stereo not given) | 105% | 100% | 94.2% | 106% | 102% | 99.8% | 95.6% | 99.1% | 84.5% | 87.7% | 96.4% | 105% | 109% | 112% | 104% | 101% | 112% | 112% | 97% |
| OC(CNC1CCCC1)Cn1c2ccccc2c2ccccc21 (stereo not given) | 48.9% | 50.7% | 12.3% | 29.2% | 15.1% | 31.8% | 58% | 4.28% (active) | -13.9% (active) | -32.5% (active) | 1.44% (active) | 24.2% | 103% | 36.2% | 59.7% | 30.9% | 36.4% | 63.6% | 15.1% |
| COc1cc(-c2nc3ccccc3[nH]2)ccc1OCC(=O)N=Nc1c(O)[nH]c2ccccc12 | 103% | 83.2% | 89.3% | 136% | 101% | 94.2% | 95.2% | -25.3% (active) | 65.9% | -5.28% (active) | 25.8% | 49.1% | 109% | 76.4% | 101% | 93.2% | 79.6% | 83.7% | 109% |
| Cc1cc(C)c2c(Nc3ncnc4c3sc3nc(C)cc(C)c34)n[nH]c2n1 | 114% | 99.3% | 90.9% | 104% | 93.6% | 101% | 92.3% | 95.3% | 94.1% | 94% | 98.9% | 97.8% | 95.2% | 86.3% | 106% | 120% | 101% | 105% | 100% |
| O=c1ccc2nc(-c3ccccc3)nn(-c3ccccc3)c-2c1 | 44.9% | 40.2% | -97.5% (active) | -95.9% (active) | -96% (active) | -90.9% (active) | 84.4% | -16.3% (active) | -37.9% (active) | -20.2% (active) | -8.63% (active) | -2.36% (active) | 102% | -40.7% (active) | 59.1% | 2.66% (active) | -98.1% (active) | 75.9% | 96.2% |
| C#C[C@]1(O)CC[C@H]2[C@@H]3CC[C@H]4CC(F)(F)CC[C@]4(C)[C@H]3CC[C@@]21C | 115% | 87.4% | 102% | 97.7% | 89.3% | 84.6% | 41.1% | 74.7% | 95.7% | 8.15% (active) | 80.1% | 84.6% | 88.5% | 94.2% | 60.8% | 94.2% | 93.9% | 77.6% | 92.2% |
| COc1ccc(-c2nsc3c2NC(=O)CC3c2cccc(Cl)c2)cc1 (stereo not given) | -14.4% (active) | 47.8% | 36.8% | 34.9% | 49.9% | 18.4% | 17.8% | 13.8% | 18.2% | 7.99% (active) | 12.4% | 33.7% | 32.8% | 53.2% | 3.46% (active) | 39.2% | 11.4% | 37.6% | 15.7% |
| COc1ccc(C2C=C(c3ccc(Cl)c(Cl)c3)N=C3SC(C)=CN32)cc1OC (stereo not given) | 79.2% | 70.6% | 60.7% | 74.1% | 68.3% | 61.7% | 105% | 58.5% | 48.8% | 61.9% | 38.4% | 68.7% | 97.1% | 72.9% | 109% | 72.2% | 60.9% | 90.8% | 79.4% |
